Hits are enriched below; roughly 2.2% of the tested compounds scored in any of these assays.
FUS yeast rescue: FUS proteinopathy suppression in yeast; S. cerevisiae FUS-expressing, growth rescue, OD600, 24 h; Potency, µM (doses to about 76.6 µM), usual class: activators; hit rate 0.24% among 390,000; AID 1347120; note: nearly all actives have a fitted effect of over 55% in size
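Steps: raffinose overnight preculture; dilution to OD 0.005 in 2% galactose minimal medium; compound addition (concentration series); 24hr at 30C, 99% humidity; absorbance read at 600 nm.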
aSyn yeast inh: inhibitors of alpha-synuclein toxicity in yeast; Yeast expressing alpha-synuclein, growth rescue, BacTiter-Glo, 24 h; Potency, µM (top dose mostly 46.1 µM), actives largely listed as activators; hit rate 0.14% among 370,000; AID 652106; note: nearly all actives have a fitted effect of over 65% in size
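Screening used galactose-induced yeast with toxic alpha-synuclein levels, exposed to compound for 24 hr at 30 deg C. Cell growth, read with BacTiter-Glo luminescence, gave the measured signal.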
Abeta yeast res: A-beta toxicity reversal in yeast; Potency, µM (series often up to 46.1 µM), usual class: activators; hit rate 0.063% among 410,000; yeast expressing A-beta42, growth rescue, OD600, 48 h; response scale: 0% DMSO, 100% iron-clioquinol control; AID 1347071; note: nearly all actives have a fitted effect of over 55% in size
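Yeast growth medium received pinned compounds, then yeast cells expressing toxic A-beta were added; plates incubated at 30 C for 48 hr. Growth read as absorbance at 600 nm, normalized to DMSO and equimolar FeCl3 plus clioquinol controls.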
Mito fusion yeast: blocks mitochondrial division or promotes mitochondrial fusion; S. cerevisiae fusion-defective mutant growth rescue, CellTiterGlo 48 h; Potency, µM (top dose mostly 46.1 µM), hits mostly activators; hit rate 0.23% among 320,000; note: nearly all actives have a fitted effect of over 45% in size
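S. cerevisiae fusion-defective temperature-sensitive mutants (e.g. fzo1-1, mgm1-5) grown 48 h at 37C in YPEG (ethanol/glycerol non-fermentable) medium with 23 nl compound per well; growth rescue read as CellTiterGlo luminescence.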
TDP-43 yeast inh: rescues yeast growth from TDP-43 toxicity. TDP-43 expressing yeast growth rescue, BacTiter-Glo, 24 h. Potency, µM (series often up to 46.1 µM), most hits filed as activators. hit rate 1.8% among 410,000. AID 652104; note: nearly all actives have a fitted effect of over 50% in size
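Readout is BacTiter-Glo luminescence of cell growth, so inhibitors register as activators. TDP-43-expressing yeast at OD600=0.02 in galactose medium, after raffinose pregrowth to mid-log, were incubated with compound for 24 hr at 30 deg C.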
Hits are given with their value; 0 = inactive; ? = inconclusive; - = not tested or not shown; ! = a repeat was not active; [ ] = remark or other dose. Calls come from the whole dose curve; as a rule, active = well fitted curve in the direction sought with a large enough effect; inconclusive = small, poorly fitted or top-dose-only effect, or another doubt; inactive = no such curve, though single readings can be large; an effect the other way counts as inactive or inconclusive.

SMILES | FUS yeast rescue | aSyn yeast inh | Abeta yeast res | Mito fusion yeast | TDP-43 yeast inh
Cc1nc2c(OCc3ccc(F)cc3)cccn2c1N(C)C(=O)CCC1CCCC1 | 0 | 0 | 0 | - | 0
O=C(COc1ccc(Cl)cc1Cl)NNC(=S)NC(=O)c1ccco1 | 0 | 10µM | ? | 0 | 18µM
O=C(NCCSc1c[nH]c2ccccc12)c1ccccc1Cl | 0 | - | 0 | - | 35.5µM
Cc1cccc(N2CCN(C(=O)C3CCCN(C(=O)c4cc5sccc5n4C)C3)CC2)c1C (stereo not given) | ? | - | 0 | - | 0
O=Cc1ccc(-c2ccc([N+](=O)[O-])cc2Cl)o1 | 0 | 0 | 0 | 0 | 11.2µM
c1ccc(OCCNc2ccn3nc(-c4ccco4)cc3n2)cc1 | 0 | 0 | 0 | - | 15.8µM
CCOC(=O)[C@@]12CCCC=C1N(CCc1ccc(Cl)cc1)C(=O)[C@H]2CC(=O)NCc1ccc(C)o1 | 0 | - | - | - | -
CC(C)(C)C(=O)Nc1ccc(C(=O)N/N=C/c2ccccc2OC(=O)c2ccccc2)cc1 | ? | 0 | 0 | 0 | 0
COc1ccc(CNC(=O)C2(C)Cc3c(-c4ccc5c(c4)OCO5)ccnc3O2)cc1OC (stereo not given) | 0 | 8.91µM | 0 | - | 0
Cc1cc(N/N=C/c2ccc(O)cc2O)nc(-n2nc(C)cc2C)n1 | 0 | 0 | 0 | 0 | 0
COc1ccc(Cn2nc3n(c2=O)-c2ccccc2OC3)cc1 | 0 | - | 0 | - | 14µM
Cc1ccc(OCCCCn2c(-c3ccc(Cl)cc3)nc3ccccc3c2=O)cc1 | 0 | - | 0 | - | 0
COc1ccc(-c2ccc(C(=O)NCC3CC3)c3occc23)c(C)c1 | 0 | 0 | 0 | - | 22.4µM
Cc1cccc(CSc2nc(N)c(C#N)c(-c3cccs3)c2C#N)c1 | 0 | - | 0 | 13µM | ?
c1ccc2c(c1)OCC(c1csc3ncnc(N4CCCC4)c13)O2 (stereo not given) | 0 | 0 | 0 | 0 | 22µM
CCOC(=O)CSc1nnc2n(-c3ccccc3)c(=O)c3c4c(sc3n12)CC(C(C)(C)C)CC4 (stereo not given) | ? | - | 0 | - | 35µM
COc1cc2nc(N3CCCN(C)CC3)nc(NC3CCOCC3)c2cc1OC | - | 0 | - | - | -
COc1ccc(OC)c(CNS(=O)(=O)c2ccc(-c3cc(C(F)(F)F)on3)s2)c1 | 0 | - | 0 | - | 0
CCOC(=O)c1oc2ccc(S(=O)(=O)n3nc(-c4ccc(OC)cc4)cc3N)cc2c1C | 0 | 0 | 0 | 12.6µM | 0
Cc1ccc([C@@H]2CC=C(C(=O)O)[C@H](c3ccc(F)cc3)N2S(=O)(=O)c2ccccc2C)cc1 | 0 | 0 | 0 | - | 28µM
Cc1csc2nc(COC(=O)CNC(=O)c3ccccc3Cl)cc(=O)n12 | 0 | - | 0 | - | 0
Cc1cc2oc(C(=O)N(Cc3ccc(N(C)C)cc3)CC3CCCO3)c(C)c2cc1Cl (stereo not given) | 0 | - | 0 | - | 0
COc1cccc(/C=C/c2ccc3cccc(O)c3n2)c1OC | 0 | 18µM | 0 | 0 | 14µM
Cc1ccc(N(CC(=O)N2CCN(c3ccc(F)cc3)CC2)S(=O)(=O)c2c(C)noc2C)cc1 | 0 | 0 | ? | 0 | 16µM!
CC(C(=O)Nc1ccccc1C(F)(F)F)n1nc(-c2ccccc2)c2c(c1=O)CCCC2 (stereo not given) | 0 | - | 0 | - | 35.5µM
SMILES | FUS yeast rescue | aSyn yeast inh | Abeta yeast res | Mito fusion yeast | TDP-43 yeast inh
COc1ccc([C@H]2Cc3cccc(O)c3C(=O)O2)cc1O | 0 | 0 | 0 | 0 | 11µM
O=C(C[n+]1cccc(Cl)c1)c1ccc(O)c(O)c1 | - | 0 | - | - | -
COc1ccccc1N(O)C1CC(=O)N(c2ccc(Br)cc2)C1=O (stereo not given) | ? | 0 | 0 | 0 | 28µM
CC(OC(=O)c1ccccc1O)C(=O)Nc1ccc(Cl)cn1 (stereo not given) | 0 | 0 | 0 | 0 | 0
CCOc1ccc(NC(=O)CN(C)Cc2cc(=O)n3c(-c4ccccc4)csc3n2)cc1OCC | 18µM | 0 | 0 | 0 | 0
CCc1ccc(C2=C(C)C(N3CCC(C(=O)Nc4ccc(F)cc4)CC3)=NS2(=O)=O)cc1 | 0 | - | 0 | - | 0
C=C1NN(CC#N)C(=O)N1c1ccc(OCc2ccccc2)cc1 | - | 0 | - | - | -
O=C(c1ccc2c(c1)OCO2)N1CCN(S(=O)(=O)c2ccc(Br)cc2Cl)CC1 | 0 | 0 | 0 | 0 | 18µM
CC(/C=N/n1c(-c2cc(C)[nH]n2)n[nH]c1=S)=C\c1ccccc1 | 0 | 0 | 0 | 0 | 0
S=C(NCCCN(Cc1ccc(Cl)cc1)c1ccc(Br)cn1)NCc1ccc2nc[nH]c2c1 | - | 0 | - | - | -
O=C(Nc1ccc(F)cc1F)Nc1csc2ccccc12 | 0 | 0 | 0 | 0 | 11µM
COC(=O)c1sccc1NC(=O)Nc1ccccc1F | 0 | 0 | 0 | 0 | 0
Fc1ccc(Nc2ncnc3onc(-c4cccc(Cl)c4)c23)c(F)c1 | 0 | - | 0 | - | 0
NC(=S)N/N=C/c1cccc(Br)c1 | 0 | 0 | 0 | 0 | 20µM

High-throughput results deposited in PubChem by National Center for Advancing Translational Sciences (NCATS).
